TDP1 cell CPT: growth inhibition of DT40 Tdp1-/-;hTDP1 cells with camptothecin (screen for TDP1 inhibitors). chicken DT40 Tdp1-/-;hTDP1 cells + 20 nM CPT, ATP luminescence, 48 h. Potency, µM (series often up to 46.2 µM), without a hit: at the top dose activity change, negative = growth inhibition, usual class: inhibitors. actives 12% (n = 420,000); further: potency means the concentration at half of the fitted maximal effect; nearly all actives have a fitted effect of over 55% in size
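Chicken DT40 Tdp1-/- cells stably complemented with human TDP1 were seeded at 400 cells/well in medium containing 20 nM camptothecin, exposed to pin-transferred compounds, and grown at 37 °C for at least 48 hr. Viability was read as ATP luminescence.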
IL-1B inflam inh: inflammasome signaling inhibition, IL-1 beta readout; THP-1 LPS/ATP IL-1B secretion, AlphaLISA, 16 h; hits give low values; activity change, % at 57.5 µM; actives 4.7% (n = 360,000); in the data active means activity change below about -50%; inconclusive means mostly about -30% to -49%
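THP-1 cells pretreated 1 hr with compounds (up to 57.5 uM final), then stimulated with LPS (250 ng/mL final) plus ATP (1.25 mM final); secreted IL-1B measured by AlphaLISA after 16 hr, decreased signal indicating inhibition.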
ALOX12 inh: ALOX12 (human) lipoxygenase inhibition; purified 12hLO, xylenol orange hydroperoxide absorbance; Potency, µM (doses to about 108 µM), without a hit: at the highest dose activity change, negative = inhibition, actives largely listed as inhibitors; actives 1.1% (n = 580,000); further: potency means the concentration at half of the fitted maximal effect
Target sequence (P18054 whole entry, looked up): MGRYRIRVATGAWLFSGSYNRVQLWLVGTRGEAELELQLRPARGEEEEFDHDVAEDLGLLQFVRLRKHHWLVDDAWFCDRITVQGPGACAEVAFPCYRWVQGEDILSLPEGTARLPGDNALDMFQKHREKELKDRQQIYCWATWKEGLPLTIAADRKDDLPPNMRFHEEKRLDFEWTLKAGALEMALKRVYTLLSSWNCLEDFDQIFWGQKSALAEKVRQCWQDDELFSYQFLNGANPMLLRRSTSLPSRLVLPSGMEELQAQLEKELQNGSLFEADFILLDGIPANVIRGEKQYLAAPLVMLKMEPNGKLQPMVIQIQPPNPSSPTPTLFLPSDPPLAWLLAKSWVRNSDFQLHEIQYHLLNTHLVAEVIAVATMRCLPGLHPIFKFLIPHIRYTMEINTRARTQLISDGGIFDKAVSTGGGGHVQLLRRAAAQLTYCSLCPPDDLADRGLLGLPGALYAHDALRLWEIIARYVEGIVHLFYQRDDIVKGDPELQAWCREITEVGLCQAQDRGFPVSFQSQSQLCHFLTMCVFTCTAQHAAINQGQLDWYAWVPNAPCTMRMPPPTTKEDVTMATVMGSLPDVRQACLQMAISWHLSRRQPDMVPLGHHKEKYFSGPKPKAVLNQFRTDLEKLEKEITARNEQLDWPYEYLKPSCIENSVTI
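Purified human 12hLO (150 nM final) in 25 mM Hepes, 0.01% Triton X-100, pH 7.0 was preincubated 15 min at room temperature with compound. Then 40 uM arachidonic acid was added, 30 min. Hydroperoxide was read by Fe-XO absorbance ratio 573/405 nm.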
HT1080 IDH1KD tx: kills HT-1080 cells with IDH1 knockdown; Potency, µM (highest dose often 46.1 µM), for inactives: top-dose activity, negative = toxicity, hits mostly cytotoxic; HT-1080 IDH1 knockdown viability, ATP luminescence, 48 h; actives 2% (n = 360,000);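 further: potency means the concentration at half of the fitted maximal effect; 0% = DMSO wells and -100% = cell-free medium wells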
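Viability of IDH1-knockdown HT-1080 fibrosarcoma cells was assessed by CellTiter-Glo after 48 h at 37 °C with titrated compound; concentration-effect curves were classified by fit quality and response size.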
TDP1 cell noCPT: qHTS for Inhibitors of human tyrosyl-DNA phosphodiesterase 1 (TDP1): qHTS in cells in absence of CPT. actives 15% (n = 420,000). DT40 Tdp1-/- hTDP1 cells, no CPT, ATP luminescence, 48 h. Potency, µM (titrated, usually from 46.2 µM), without a hit: top-dose activity change, negative = growth inhibition, hits mostly inhibitors; further: potency means the concentration at half of the fitted maximal effect; nearly all actives have a fitted effect of over 55% in size
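Camptothecin absent (DMSO only). Human TDP1-complemented DT40 knockout cells, 400 cells/well, 37 °C for minimum 48 hr; ATP measured via CellTiter-Glo, 30 min dark incubation, luminescence.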
HT1080-NT tox: kills 2HG-producing HT-1080-NT fibrosarcoma cells. Potency, µM (top dose mostly 46.1 µM), for inactives: top-dose activity, negative = less viability, most hits filed as cytotoxic. actives 1.6% (n = 360,000). HT-1080-NT fibrosarcoma viability, CellTiter-Glo ATP luminescence, 48 h;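 further: NT is the 2HG producing partner of a matched IDH1 knockdown line; potency means the concentration at half of the fitted maximal effect; 0% = DMSO-treated cells and -100% = media-only wells without cells; nearly all actives have a fitted effect of over 55% in size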
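Viability by CellTiter-Glo luminescence after 48 h compound exposure at 37C of HT-1080-NT cells (750/well, RPMI, 5% FBS). % activity scaled between DMSO wells and medium-only wells, then curve-fitted and categorized by curve class.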
An asterisk follows results filed as active; u = inconclusive; x = no result shown; [ ] = dose if it differs, or a comment. Only a selection was taken, and hits are over-represented in it overall. Unless noted, the call rests on the fitted dose curve; in most records, active means well fitted curve in the direction sought with a large enough effect; inconclusive means small, poorly fitted or top-dose-only effect, or another doubt; inactive means no such curve, though single readings can be large; an effect the other way counts as inactive or inconclusive. Unless noted, on the % scale 0 is the no-effect control and ±100 the full control effect.

SMILES	TDP1 cell CPT	IL-1B inflam inh	ALOX12 inh	HT1080 IDH1KD tx	TDP1 cell noCPT	HT1080-NT tox
CC(=O)c1cccc(NC(=O)CN(c2ccc(C)cc2)S(=O)(=O)c2cccc3nonc23)c1	u	-8.4	0.0%	-0.3%	u	-11.1%
c1ccc(Nc2ccccn2)cc1	u	-16.5	1.8%	15.8%	25.9µM*	16.5%
CC(NCCC(c1ccccc1)c1ccccc1)c1ccccc1 (configuration not stated)	6.51µM*	u	u	u	5.17µM*	u
C=CCn1c(SCC(=O)NCC2CCCO2)nc2scc(-c3ccccc3)c2c1=O (configuration not stated)	25.9µM*	-5.6	0.0%	-3.7%	u	8.3%
O=C(ONC1=NCCCCC1)c1ccc(Cl)cc1	20.6µM*	-16.8	10.6%	23.1µM*	14.6µM*	16.4µM*
O=C(NCc1ccccc1)C(c1ccc(-c2ccccc2)cc1)n1c(=O)c(-c2ccco2)nc2ccccc21 (configuration not stated)	u	-3.2	14.1µM*	u	u	u
COc1ccc2c(CN3CCN(c4ccccc4F)CC3)cc(=O)oc2c1	u	8.6	u	11.0%	u	29.0%
Cc1nc(C(F)(F)F)ccc1C(=O)N1CCC1(C)C(=O)NS(=O)(=O)c1cccc(F)c1 (configuration not stated)	-7.1%	22.6	44.7µM*	23.5%	0.9%	16.8%
CC(=O)OCC=C1CCC2C3CCC4=CC(=O)CCC4(C)C3C(O)CC12C (configuration not stated)	11.6µM*	-7.5	2.9%	-4.0%	11.6µM*	2.9%
CC(C)c1cc(-c2n[nH]c(=O)n2-c2ccc3c(ccn3C)c2)c(O)cc1O	x	x	-29.9%[57.4 µM]	x	x	x
Cc1cnc(Nc2nc3ccccc3o2)nc1C(=O)Nc1cccc(C(F)(F)F)c1	23.1µM*	21.8	13.9%	-4.1%	20.6µM*	-13.9%
Cc1[nH]c2ccc(C(=O)N3CCCC3)cc2c1C	20.0%	-7.7	-9.0%	0.0%	-1.5%	-0.3%
CN1C(=O)[C@@H]2C[C@@H](CN2CC2CC2)Oc2ccccc21	x	x	142.5%[176 µM]	x	x	x
COc1ccc(C(=O)N2CCCn3nc(C)c(-c4ccccc4Oc4ccccc4)c32)cn1	x	x	7.6%[176 µM]	x	x	x
CCOc1ccccc1OCCCC(=O)N1CCN(S(=O)(=O)c2ccc(C)cc2C)CC1	20.6µM*	0.0	21.5%	-24.8%	-57.2%	-5.7%
Cc1c(Br)c([N+](=O)[O-])nn1CCCC(=O)Nc1sc2c(c1C#N)CCC2	14.6µM*	-10.9	u	-7.5%	16.4µM*	-14.6%
CN(C(=O)Nc1ccc(Cl)cc1Cl)[C@H]1c2cc(Br)ccc2OC[C@H]1CO	u	-72.6*	-19.6%	u	-17.6%	u
COc1ccccc1Cn1c(-c2ccco2)nc2nc3ccccc3nc21	u	-19.4	-5.8%	18.5%	u	14.7%
CCCN1CCN(C(=O)Nc2cccc(C(F)(F)F)c2)CC1	-23.6%	-9.1	-6.2%	6.5%	-13.8%	-0.5%
CN1/C(=C\C=C2/C(=O)Oc3ccccc3C2=O)C(C)(C)c2ccccc21	u	u	12.1%	u	u	u
Cc1cc(C)c(NC(=O)Cn2c(=O)n(-c3ccc(F)cc3)c(=O)c3c2cc(C)n3C)c(C)c1	x	x	11.4%	x	x	x
CN1CCN(C(c2ccccn2)c2cc(Cl)c3cccnc3c2O)CC1 (configuration not stated)	6.51µM*	26.8	u	u	6.51µM*	-24.4%
COc1ccc(-c2cn[nH]c2-c2ccc(OCc3ccccc3F)cc2O)cc1OC	29.1µM*	u	u	18.4µM*	11.6µM*	29.1µM*
Cc1ccc(C)c(NC(=O)Cn2c(=O)c(-c3noc(C)n3)c3n(c2=O)CCCCC3)c1	x	x	1.8%	x	x	x
Clc1ccc(/C=N/NC(=Nc2ccccc2)c2ccccn2)c(Cl)c1	u	-7.4	138.3%	-3.6%	29.1µM*	9.2%
SMILES	TDP1 cell CPT	IL-1B inflam inh	ALOX12 inh	HT1080 IDH1KD tx	TDP1 cell noCPT	HT1080-NT tox
COc1ccccc1-c1nnc(SCC(=O)c2ccc(C3CCCCC3)cc2)n1Cc1ccco1	23.1µM*	-18.6	341.7%	u	23.1µM*	u
COc1ccc(C(=O)Nc2ccc(N3CCN(C(C)=O)CC3)cc2)cc1[N+](=O)[O-]	x	x	18.2%	x	x	x
CCCCCCSc1ccc([C@H]2N[C@@](C)(C(=O)OC)[C@H]3C(=O)N(C)C(=O)[C@@H]23)cc1	20.6µM*	u	u	-22.0%	-75.8%	-18.3%
COC(=O)c1sccc1S(=O)(=O)Nc1ccc(C(O)(C(F)(F)F)C(F)(F)F)cc1	18.4µM*	-17.2	u	u	20.6µM*	u
COc1cc(CN(C(=O)COc2ccc(C)c(C)c2)c2ccccn2)cc(OC)c1OC	7.31µM*	x	2.2%	x	8.2µM*	x
CC(C(=O)N1CCC(c2cc(Cc3ccccc3)[nH]n2)CC1)N1CCCC1=O (configuration not stated)	x	x	29.9%	x	x	x
C[C@]1(CC/C(=C/CO)CO)[C@H](CO)CC[C@@]23COC(=O)C2=CCC[C@@H]31	-2.4%	5.2	5.2%	-7.6%	-0.2%	1.8%
COc1ccc(N2CCN(C(=O)c3ccc4c(=O)n(Cc5ccc6c(c5)OCO6)c(=O)[nH]c4c3)CC2)cc1	-5.6%	24.1	-0.9%	10.7%	6.0%	5.9%
Cc1ccc(S(=O)(=O)N2CCC(C(N)=O)CC2)cc1[N+](=O)[O-]	10.4%	5.1	8.1%	26.3%	1.3%	17.0%
O=C(NCc1nnc2n1CCN(Cc1cccc(Cl)c1)CC2)c1cccc(F)c1	5.17µM*	x	-5.2%	x	4.11µM*	x
CC(=O)NC1(C)CCN(Cc2cccc(-c3ccc4c(c3)OCCN4C)c2)C1 (configuration not stated)	x	x	-3.0%[176 µM]	x	x	x
CCCN(CCC)Cc1c(C(=O)N/N=C/c2c[nH]c3ccccc23)nnn1-c1nonc1N	-20.0%	u	-6.9%	29.1µM*	-5.6%	u
CCc1nnc(NC(=O)CSc2nnc(-c3ccccc3O)n2-c2ccc(C)cc2C)s1	u	51.3	0.0%	u	23.1µM*	4.61µM*
O=C(O/N=C1\C(=O)N(c2ccccc2)c2ccccc21)C1CC1	u	-8.4	-12.4%	-20.6%	-18.5%	-18.0%
COCCNC(=O)/C(C#N)=C/c1ccc(O)c([N+](=O)[O-])c1	-4.7%	14.9	-7.9%	-29.3%	u	-27.0%

Screens deposited in PubChem by National Center for Advancing Translational Sciences (NCATS).
